Laboratory results as given in the supplement of paper PMC12819154, “High-throughput peptide-centric local stability assay extends protein–ligand identification to membrane proteins, tissues and bacteria” (Nature Structural & Molecular Biology, 2025).

Compound: CN[C@@H]1C[C@H]2O[C@@](C)([C@@H]1OC)n1c3ccccc3c3c4c(c5c6ccccc6n2c5c31)C(=O)NC4 [staurosporine]
Assay: log2 fold change of tryptic peptide abundance, ligand vs vehicle (limited proteolysis) (log2 ratio); higher = more trypsin-susceptible (destabilized)
Details: ligand concentration: 20 uM; sample: mouse liver crude lysate; replicate design: treated separately

Chain of UniProt Q9EP53 (Q9EP53 whole entry): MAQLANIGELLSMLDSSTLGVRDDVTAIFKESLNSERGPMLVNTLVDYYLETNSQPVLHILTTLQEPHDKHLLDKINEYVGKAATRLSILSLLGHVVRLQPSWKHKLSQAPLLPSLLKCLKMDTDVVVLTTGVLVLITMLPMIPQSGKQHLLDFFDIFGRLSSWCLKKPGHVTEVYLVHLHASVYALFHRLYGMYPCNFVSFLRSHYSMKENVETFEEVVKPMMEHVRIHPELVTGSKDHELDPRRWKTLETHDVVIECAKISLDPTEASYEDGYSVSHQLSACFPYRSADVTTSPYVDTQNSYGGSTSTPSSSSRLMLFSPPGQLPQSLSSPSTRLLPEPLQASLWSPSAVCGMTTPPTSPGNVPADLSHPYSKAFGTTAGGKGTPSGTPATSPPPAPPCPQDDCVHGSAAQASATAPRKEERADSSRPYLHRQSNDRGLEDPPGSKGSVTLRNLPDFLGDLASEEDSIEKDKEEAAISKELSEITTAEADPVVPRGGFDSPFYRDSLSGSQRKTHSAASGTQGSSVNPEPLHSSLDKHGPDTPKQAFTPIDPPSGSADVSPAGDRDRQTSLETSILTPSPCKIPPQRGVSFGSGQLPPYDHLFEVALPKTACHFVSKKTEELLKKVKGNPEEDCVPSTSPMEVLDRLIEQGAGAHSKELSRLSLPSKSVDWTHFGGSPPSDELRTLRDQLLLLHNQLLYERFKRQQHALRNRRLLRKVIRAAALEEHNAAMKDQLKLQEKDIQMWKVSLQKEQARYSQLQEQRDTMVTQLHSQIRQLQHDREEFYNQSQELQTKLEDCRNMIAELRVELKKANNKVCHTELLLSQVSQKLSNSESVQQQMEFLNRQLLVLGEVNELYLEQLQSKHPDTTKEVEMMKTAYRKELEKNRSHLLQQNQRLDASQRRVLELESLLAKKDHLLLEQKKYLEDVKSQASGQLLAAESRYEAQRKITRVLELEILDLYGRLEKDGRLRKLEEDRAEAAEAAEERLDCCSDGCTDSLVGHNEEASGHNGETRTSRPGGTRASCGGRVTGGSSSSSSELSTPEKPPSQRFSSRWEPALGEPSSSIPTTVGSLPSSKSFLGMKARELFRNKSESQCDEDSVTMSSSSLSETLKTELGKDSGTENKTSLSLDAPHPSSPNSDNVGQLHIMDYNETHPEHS
Chain of UniProt Q5F2E8 (Q5F2E8 whole entry): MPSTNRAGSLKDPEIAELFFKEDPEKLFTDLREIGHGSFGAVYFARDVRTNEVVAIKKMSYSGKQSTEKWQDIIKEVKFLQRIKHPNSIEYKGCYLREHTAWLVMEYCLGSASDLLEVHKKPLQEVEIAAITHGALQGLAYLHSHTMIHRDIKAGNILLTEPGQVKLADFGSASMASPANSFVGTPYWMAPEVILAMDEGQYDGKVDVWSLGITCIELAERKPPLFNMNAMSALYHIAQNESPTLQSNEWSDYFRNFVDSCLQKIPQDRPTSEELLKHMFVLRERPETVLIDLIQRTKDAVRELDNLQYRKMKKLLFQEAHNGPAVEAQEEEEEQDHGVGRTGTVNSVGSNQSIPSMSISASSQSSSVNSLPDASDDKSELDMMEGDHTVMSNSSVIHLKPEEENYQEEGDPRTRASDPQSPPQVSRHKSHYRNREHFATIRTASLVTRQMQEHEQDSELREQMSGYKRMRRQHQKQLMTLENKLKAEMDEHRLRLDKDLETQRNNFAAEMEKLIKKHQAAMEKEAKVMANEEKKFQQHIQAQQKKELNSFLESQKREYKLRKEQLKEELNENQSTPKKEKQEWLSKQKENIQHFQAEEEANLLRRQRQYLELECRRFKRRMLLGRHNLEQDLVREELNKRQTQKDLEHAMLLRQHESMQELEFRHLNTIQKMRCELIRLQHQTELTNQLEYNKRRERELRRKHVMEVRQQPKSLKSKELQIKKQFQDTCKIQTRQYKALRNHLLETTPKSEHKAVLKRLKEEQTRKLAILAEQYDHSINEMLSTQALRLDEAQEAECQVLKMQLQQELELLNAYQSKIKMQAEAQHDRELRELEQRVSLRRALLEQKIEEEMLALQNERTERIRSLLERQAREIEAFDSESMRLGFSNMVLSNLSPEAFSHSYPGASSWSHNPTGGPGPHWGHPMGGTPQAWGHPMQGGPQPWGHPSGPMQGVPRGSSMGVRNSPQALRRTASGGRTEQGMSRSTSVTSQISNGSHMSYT
Chain of UniProt P19157 (P19157 whole entry): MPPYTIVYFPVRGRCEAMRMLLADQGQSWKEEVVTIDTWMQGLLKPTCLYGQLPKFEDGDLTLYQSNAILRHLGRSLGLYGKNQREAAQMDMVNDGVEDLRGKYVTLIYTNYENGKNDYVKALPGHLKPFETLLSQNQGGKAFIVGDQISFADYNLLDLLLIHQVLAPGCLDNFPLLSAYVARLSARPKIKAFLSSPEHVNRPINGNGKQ
Chain of UniProt Q8BPM2 (Q8BPM2 whole entry): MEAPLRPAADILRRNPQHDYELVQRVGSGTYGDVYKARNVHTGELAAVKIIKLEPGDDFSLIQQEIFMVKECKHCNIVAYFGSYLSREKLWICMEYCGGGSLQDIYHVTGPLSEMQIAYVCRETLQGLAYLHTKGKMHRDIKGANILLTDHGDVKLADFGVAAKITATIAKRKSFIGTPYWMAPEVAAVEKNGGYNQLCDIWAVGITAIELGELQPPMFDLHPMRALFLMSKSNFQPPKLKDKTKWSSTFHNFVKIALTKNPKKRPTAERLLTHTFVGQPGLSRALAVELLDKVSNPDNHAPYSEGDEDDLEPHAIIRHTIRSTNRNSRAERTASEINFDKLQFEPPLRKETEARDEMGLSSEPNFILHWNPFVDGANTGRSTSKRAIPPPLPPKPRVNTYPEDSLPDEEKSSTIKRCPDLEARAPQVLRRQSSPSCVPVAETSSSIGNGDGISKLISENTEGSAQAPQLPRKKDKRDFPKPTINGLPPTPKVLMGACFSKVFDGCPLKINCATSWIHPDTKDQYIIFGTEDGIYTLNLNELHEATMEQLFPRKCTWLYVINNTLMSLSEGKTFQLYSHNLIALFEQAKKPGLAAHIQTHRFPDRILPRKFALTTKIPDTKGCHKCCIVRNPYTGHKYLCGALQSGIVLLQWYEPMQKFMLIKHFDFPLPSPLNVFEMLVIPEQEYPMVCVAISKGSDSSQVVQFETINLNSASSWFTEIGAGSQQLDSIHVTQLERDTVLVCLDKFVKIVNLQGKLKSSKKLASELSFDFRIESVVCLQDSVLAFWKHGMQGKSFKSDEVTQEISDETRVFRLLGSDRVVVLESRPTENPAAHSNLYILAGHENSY
Chain of UniProt O35945 (O35945 whole entry): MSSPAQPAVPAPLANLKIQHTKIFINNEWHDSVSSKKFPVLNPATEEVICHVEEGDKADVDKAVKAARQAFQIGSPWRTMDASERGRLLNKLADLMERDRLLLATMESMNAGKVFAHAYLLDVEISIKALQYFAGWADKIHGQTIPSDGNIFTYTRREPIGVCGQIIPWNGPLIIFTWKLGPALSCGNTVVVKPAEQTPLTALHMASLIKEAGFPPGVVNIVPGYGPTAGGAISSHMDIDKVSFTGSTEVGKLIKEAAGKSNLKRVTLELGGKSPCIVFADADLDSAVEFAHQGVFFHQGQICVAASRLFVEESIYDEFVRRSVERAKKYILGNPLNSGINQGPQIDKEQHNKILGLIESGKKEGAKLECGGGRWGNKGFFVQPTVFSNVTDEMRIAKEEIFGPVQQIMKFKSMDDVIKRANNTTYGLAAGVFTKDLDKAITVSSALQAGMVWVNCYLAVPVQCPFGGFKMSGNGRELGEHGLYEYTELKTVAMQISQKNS
Chain of UniProt Q64133 (Q64133 whole entry): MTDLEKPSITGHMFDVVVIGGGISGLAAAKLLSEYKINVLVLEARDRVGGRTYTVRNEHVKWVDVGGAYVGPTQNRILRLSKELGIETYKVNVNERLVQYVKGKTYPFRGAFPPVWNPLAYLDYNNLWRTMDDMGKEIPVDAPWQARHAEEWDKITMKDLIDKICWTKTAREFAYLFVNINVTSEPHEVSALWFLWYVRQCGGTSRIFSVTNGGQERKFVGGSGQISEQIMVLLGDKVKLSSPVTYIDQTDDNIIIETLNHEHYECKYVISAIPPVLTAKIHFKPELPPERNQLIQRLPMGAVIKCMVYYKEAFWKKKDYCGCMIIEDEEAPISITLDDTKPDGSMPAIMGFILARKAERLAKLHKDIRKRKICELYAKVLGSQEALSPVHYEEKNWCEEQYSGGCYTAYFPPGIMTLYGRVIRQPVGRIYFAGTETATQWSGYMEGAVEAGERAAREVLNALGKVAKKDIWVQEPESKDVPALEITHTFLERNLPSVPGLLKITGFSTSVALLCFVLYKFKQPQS
Chain of UniProt Q9D710 (Q9D710 whole entry): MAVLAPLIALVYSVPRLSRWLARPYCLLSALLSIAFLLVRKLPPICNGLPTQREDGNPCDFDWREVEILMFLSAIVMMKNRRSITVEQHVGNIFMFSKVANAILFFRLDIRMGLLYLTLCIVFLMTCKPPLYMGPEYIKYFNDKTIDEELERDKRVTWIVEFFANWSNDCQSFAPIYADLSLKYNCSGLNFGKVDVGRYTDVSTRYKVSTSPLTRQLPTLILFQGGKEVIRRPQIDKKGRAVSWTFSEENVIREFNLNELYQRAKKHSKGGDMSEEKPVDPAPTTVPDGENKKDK
Chain of UniProt P33622 (P33622 whole entry): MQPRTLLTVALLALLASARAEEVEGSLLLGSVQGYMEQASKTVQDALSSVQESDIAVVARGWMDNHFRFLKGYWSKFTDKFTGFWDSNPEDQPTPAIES

| Target | log2 fold change |
| --- | --- |
| UniProt O35945 (peptide sequence: TVAMQISQK, peptide start residue: 491) | -0.312 |
| UniProt Q8CC86 (peptide sequence: VCLYLGLEEQEPHPGER, peptide start residue: 253) | -0.575 |
| UniProt Q64133 (peptide sequence: ELGIETYK, peptide start residue: 83) | -0.486 |
| UniProt Q3UHJ0 (peptide sequence: DLKVENILLHDR, peptide start residue: 176) | -4.22 |
| UniProt P19157 (peptide sequence: AFLSSPEHVNRPINGNGK, peptide start residue: 192) | -0.521 |
| UniProt Q9EP53 (peptide sequence: SHLLQQNQR, peptide start residue: 890) | -0.636 |
| UniProt Q5F2E8 (peptide sequence: AGNILLTEPGQVK, peptide start residue: 150) | -2.13 |
| UniProt Q9Z2A0 (peptide sequence: HIIKENKVPYVTR, peptide start residue: 120) | -2.47 |
| UniProt Q9D710 (peptide sequence: EFNLNELYQR, peptide start residue: 254) | -0.349 |
| UniProt P33622 (peptide sequence: GWMDNHFR, peptide start residue: 61) | 0.483 |
| UniProt Q8BPM2 (peptide sequence: LLTHTFVGQPGLSR, peptide start residue: 271) | -1.27 |
